Several values for one entry are separate records, joined by “and”; a condition that tells them apart may be missing. Equal entries are not always repeated. The source holds several records for some structures; these can differ, active in one and inactive in another. Activity calls are given as the source filed them. The calls were made as follows: active = hit-call score of the fitted dose curve at least 0.9, where 1 is the maximum; inactive = score below 0.9.

This is an account of results in PubChem BioAssay (EPA / NIEHS).

A short description of assay [1]: ATG_M_32_CIS: Attagene CIS-FACTORIAL HepG2 Assay for M32 Transcription Factor (Internal Marker) (AID 2282949).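 Also: background control marker of the multiplexed CIS panel rather than a real target.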 The settings on record: HepG2 Attagene cis-factorial M32 reporter, mRNA; actives raise or lower the signal. In a few lines: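 Transient MRTU transfection of HepG2; 24 h compound treatment; TriZol RNA, oligo(dT) RT, reporter PCR, 6-FAM primer extension, HpaI cut, CE. Gain/loss of signal vs DMSO.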

The nature of assay [2]: ATG_M_06_CIS: Attagene CIS-FACTORIAL HepG2 Assay for M06 Transcription Factor (Internal Marker) (AID 2282950). The settings on record: HepG2 Attagene CIS-FACTORIAL M06 internal marker reporter; actives raise or lower the signal. In a few lines: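 Fluorescence-labelled RT-PCR products from cis-promoter reporter units, cut with HpaI and resolved by capillary electrophoresis, give the signal. Cells are human HepG2, dosed for 24 h. Serves as background control, fitted relative to DMSO.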

Assay [3] addresses Hypoxia-inducible factor 1-alpha (Homo sapiens) (UniProt Q16665). The assay can be described thus: ATG_HIF1a_CIS: Attagene CIS-FACTORIAL HepG2 Assay for human Hypoxia Inducible Factor 1 (HIF1A) (AID 2282951). The settings on record: HepG2 Attagene cis-factorial HIF1a reporter transcription; actives raise or lower the signal. In a few lines: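 Dosed 24 h, transfected HepG2 cells yielded total RNA whose reporter transcripts were RT-PCR-amplified and sized by capillary electrophoresis using fluorescent labelling; DMSO defined baseline, with gain and loss of signal both fitted.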

For assay [4], the target named is Hepatocyte nuclear factor 6 (Homo sapiens) (UniProt Q9UBC0). The assay can be described thus: ATG_HNF6_CIS: Attagene CIS-FACTORIAL HepG2 Assay for human Hepatocyte Nuclear Factor 6 (HNF6) (AID 2282952). The settings on record: HepG2 Attagene cis-factorial HNF6 reporter transcription; actives raise or lower the signal. In a few lines: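 Endogenous transcription factor activity in human HepG2 liver cells was captured through cis-regulated reporter constructs. After 24 h treatment, reporter mRNA was measured by RT-PCR with capillary electrophoresis, and activity was fitted in both directions relative to DMSO.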
Hepatocyte nuclear factor 6 (Homo sapiens), sequence (Q9UBC0 whole entry, looked up): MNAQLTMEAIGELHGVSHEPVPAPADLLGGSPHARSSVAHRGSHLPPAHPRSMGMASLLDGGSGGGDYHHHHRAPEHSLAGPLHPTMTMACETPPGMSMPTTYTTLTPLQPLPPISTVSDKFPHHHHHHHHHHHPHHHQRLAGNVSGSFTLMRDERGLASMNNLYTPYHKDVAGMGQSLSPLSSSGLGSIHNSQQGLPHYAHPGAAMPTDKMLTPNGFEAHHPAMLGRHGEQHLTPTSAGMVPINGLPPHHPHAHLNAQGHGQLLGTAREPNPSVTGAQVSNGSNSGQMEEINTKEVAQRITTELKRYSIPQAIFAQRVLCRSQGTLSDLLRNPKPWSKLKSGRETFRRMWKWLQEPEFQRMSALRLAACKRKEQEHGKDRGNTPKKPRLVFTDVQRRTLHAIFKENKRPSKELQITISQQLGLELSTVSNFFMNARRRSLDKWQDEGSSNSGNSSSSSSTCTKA

Assay [5] has as its target Heat shock factor protein 1 (Homo sapiens) (UniProt Q00613). The experiment in a line: ATG_HSE_CIS: Attagene CIS-FACTORIAL HepG2 Assay for human Heat Shock Transcription Factor 1 (HSE) (AID 2282953). The settings on record: HepG2 HSE cis-reporter, Attagene RNA transcription; actives raise or lower the signal. In short, it runs like this: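 After a 24 h incubation with test chemical, transfected HepG2 cells were harvested for RNA; reporter transcripts were measured by RT-PCR and capillary electrophoresis. Values reflect gain or loss of signal relative to DMSO.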

Assay [6] in a line: ATG_MRE_CIS: Attagene CIS-FACTORIAL HepG2 Assay for human Metal Responsive Element (MRE) (AID 2282954). The settings on record: HepG2 MRE cis-reporter transcription, Attagene multiplex; actives raise or lower the signal. In a few lines: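 RT-PCR/capillary electrophoresis readout of reporter mRNA, 24 h post-dosing, in HepG2 cells transfected with multiplexed cis-regulated reporter constructs. Gain or loss of signal fitted bidirectionally against DMSO baseline.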

The nature of assay [7]: ATG_PBREM_CIS: Attagene CIS-FACTORIAL HepG2 Assay for human Phenobarbital-responsive Enhancer Module (PBREM) (AID 2282955). The settings on record: HepG2 PBREM cis-reporter, Attagene multiplexed transcription; actives raise or lower the signal. In a few lines:
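Transfected liver-derived HepG2 cells exposed 24 h; PBREM reporter transcript quantified via RT-PCR and capillary electrophoresis, with activity in either direction referenced to DMSO.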

Assay [8] addresses Paired box protein Pax-6 (Homo sapiens) (UniProt P26367). The assay can be described thus: ATG_Pax6_CIS: Attagene CIS-FACTORIAL HepG2 Assay for human Paired Box 6 (PAX6) (AID 2282956). The settings on record: HepG2 CIS-FACTORIAL PAX6 reporter transcription, RNA readout; actives raise or lower the signal. In a few lines:
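Read-out is reporter transcript level, measured by RT-PCR with fluorescent primer extension and capillary electrophoresis after 24 h dosing of transfected HepG2 cells. Activity in either direction fitted relative to DMSO control.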

A short description of assay [9]: ATG_PXRE_CIS: Attagene CIS-FACTORIAL HepG2 Assay for human Pregnane X Receptor Element (PXRE) (AID 2282957). The conditions noted are these: HepG2 Attagene CIS-FACTORIAL PXRE reporter, mRNA; actives raise or lower the signal. In a few lines:
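Endogenous transcription factor activity in HepG2 was gauged through induction of reporter mRNA driven by a cis-regulating promoter element, sampled 24 h post-treatment. Activity was fitted in both directions against DMSO negative control.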

Assay [10] in a line: ATG_PPRE_CIS: Attagene CIS-FACTORIAL HepG2 Assay for human Peroxisome Proliferator-activated Response Element (PPRE) (AID 2282958). The settings on record: HepG2 PPRE cis-element reporter, Attagene transcription factor profiling; actives raise or lower the signal. In a few lines:
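Measured endpoint: PPRE-controlled reporter mRNA, detected by RT-PCR and capillary electrophoresis fluorescence, from transiently transfected HepG2 cells 24 h after dosing. Curves fitted in both directions using DMSO baseline.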

Hypoxia-inducible factor 1-alpha (Homo sapiens), sequence (Q16665 whole entry, looked up): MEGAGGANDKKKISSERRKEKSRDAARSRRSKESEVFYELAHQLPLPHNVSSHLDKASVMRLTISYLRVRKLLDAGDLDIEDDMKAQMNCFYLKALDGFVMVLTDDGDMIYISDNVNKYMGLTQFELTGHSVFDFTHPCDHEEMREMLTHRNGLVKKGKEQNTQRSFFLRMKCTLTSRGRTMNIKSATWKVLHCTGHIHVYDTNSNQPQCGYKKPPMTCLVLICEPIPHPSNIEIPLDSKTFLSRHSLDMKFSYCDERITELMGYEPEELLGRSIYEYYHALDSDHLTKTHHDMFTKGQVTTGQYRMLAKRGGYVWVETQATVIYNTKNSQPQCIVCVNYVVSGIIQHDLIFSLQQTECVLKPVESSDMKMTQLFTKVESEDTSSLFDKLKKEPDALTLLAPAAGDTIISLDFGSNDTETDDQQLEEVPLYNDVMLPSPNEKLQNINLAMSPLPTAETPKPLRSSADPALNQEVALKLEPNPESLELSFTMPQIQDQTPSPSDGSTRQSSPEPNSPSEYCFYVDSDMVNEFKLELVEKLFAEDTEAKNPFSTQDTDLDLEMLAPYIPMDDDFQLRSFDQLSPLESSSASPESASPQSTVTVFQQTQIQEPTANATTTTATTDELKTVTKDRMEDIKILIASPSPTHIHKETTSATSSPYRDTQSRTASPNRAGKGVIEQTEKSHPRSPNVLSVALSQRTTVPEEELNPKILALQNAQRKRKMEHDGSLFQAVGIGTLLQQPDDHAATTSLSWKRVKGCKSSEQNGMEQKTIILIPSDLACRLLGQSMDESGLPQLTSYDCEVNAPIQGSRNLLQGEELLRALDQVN
Paired box protein Pax-6 (Homo sapiens), sequence (P26367 whole entry, looked up): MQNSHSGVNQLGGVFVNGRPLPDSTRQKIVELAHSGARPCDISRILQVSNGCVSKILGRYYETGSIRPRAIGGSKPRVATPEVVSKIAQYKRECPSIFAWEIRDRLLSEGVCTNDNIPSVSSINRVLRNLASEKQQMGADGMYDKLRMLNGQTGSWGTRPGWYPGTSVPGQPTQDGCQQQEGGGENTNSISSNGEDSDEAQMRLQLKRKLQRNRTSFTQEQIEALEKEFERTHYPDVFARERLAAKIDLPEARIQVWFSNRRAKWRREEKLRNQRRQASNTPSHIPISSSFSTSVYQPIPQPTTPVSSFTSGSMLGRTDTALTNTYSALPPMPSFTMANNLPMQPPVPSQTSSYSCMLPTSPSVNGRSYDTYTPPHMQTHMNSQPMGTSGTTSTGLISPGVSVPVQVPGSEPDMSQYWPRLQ
Heat shock factor protein 1 (Homo sapiens), sequence (Q00613 whole entry, looked up): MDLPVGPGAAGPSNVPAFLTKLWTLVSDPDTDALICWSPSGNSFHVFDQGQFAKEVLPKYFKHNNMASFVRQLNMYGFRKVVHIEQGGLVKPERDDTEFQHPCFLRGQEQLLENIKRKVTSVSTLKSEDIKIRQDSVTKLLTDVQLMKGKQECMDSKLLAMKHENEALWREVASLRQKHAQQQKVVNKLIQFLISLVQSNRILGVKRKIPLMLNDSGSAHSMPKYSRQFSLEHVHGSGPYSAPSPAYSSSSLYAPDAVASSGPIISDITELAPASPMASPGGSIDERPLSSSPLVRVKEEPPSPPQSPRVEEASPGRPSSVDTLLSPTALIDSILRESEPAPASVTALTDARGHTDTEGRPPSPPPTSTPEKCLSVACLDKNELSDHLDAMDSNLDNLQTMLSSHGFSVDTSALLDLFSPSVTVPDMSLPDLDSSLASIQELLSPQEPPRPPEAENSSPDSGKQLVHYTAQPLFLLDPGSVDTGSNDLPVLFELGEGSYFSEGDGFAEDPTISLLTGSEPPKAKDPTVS

What is called AC50 is the midpoint of the concentration-response curve, whichever way the signal moves. Take `Cc1cc(-c2cc(C)c(N)c(C)c2)cc(C)c1N`: the call in assay [1], in assay [2], in [3], in [4], in assay [5] and in assay [6] was inactive. In addition, the outcome in assay [7], in assay [8] and in assay [10] was inactive. Further, the AC50 in assay [9] is 26.5 µM (active).
For the compound `O=c1oc2ccccc2c(O)c1C(CC(O)c1ccc(-c2ccc(Br)cc2)cc1)c1ccccc1` (stereo unspecified), the compound was classed as inactive in assay [1], in assay [2], in [3] and in [4]. For the same compound, the AC50 in assay [3] was 14.6 µM (active); in assay [5] it was 48.7 µM (active) and 59.6 µM (active); in [6] it was 40.3 µM (active) and 31.9 µM (active); in [8] it was 46.5 µM (active) and 31.9 µM (active); in assay [9] it was 8.03 µM (active) and 7.59 µM (active); in [10] it was 10.8 µM (active) and 227 nM (active).
For `O=S(=O)(C(Cl)(Cl)Cl)C(Cl)(Cl)Cl`, the compound was classed as inactive in assay [1], in assay [2], in assay [3], in assay [4], in assay [7] and in assay [10]. Further, the AC50 in assay [5] is 7.93 µM (active); in assay [6], 16.5 µM (active); in [8], 16 µM (active); in assay [9], 11.1 µM (active).
Regarding `CCOP(=S)(OCC)Oc1ccc(Cl)cc1Cl`, the compound was called inactive in assay [1], in [2], in assay [3], in assay [4], in assay [5] and in assay [6]. Further, the outcome in assay [7], in assay [8] and in assay [10] was inactive. Besides, the AC50 in [9] is 3.82 µM (active).
Consider `CCCCN(CCCCO)N=O`, for which the compound was called inactive in assay [1], in assay [2], in [3], in [4], in assay [5] and in assay [6]. Also, the result in assay [7], in [8] and in assay [10] was inactive. Also, the AC50 in assay [9] is 35.3 µM (active).
For `Brc1c(Br)c(Br)c(Oc2c(Br)c(Br)c(Br)c(Br)c2Br)c(Br)c1Br`, the result in assay [1], in assay [2], in assay [3], in [4], in assay [5] and in assay [6] was inactive. Besides, the outcome in [7], in assay [8], in assay [9] and in assay [10] was inactive.
In the case of `COC(F)(C(F)(F)C(F)(F)F)C(F)(C(F)(F)F)C(F)(F)F` (stereo unspecified), the compound was called inactive in assay [1], in [2], in assay [3], in [4], in assay [5] and in assay [6]. Besides, the outcome in assay [7], in [8], in assay [9] and in assay [10] was inactive.
For `O=C(NC(=O)c1c(F)cccc1F)Nc1cc(Cl)c(OC(F)(F)C(F)C(F)(F)F)cc1Cl` (stereo unspecified), the compound was classed as inactive in assay [1], in assay [2], in [3], in assay [4], in assay [5] and in assay [6]. Further, the result in [7] and in assay [8] was inactive.
As for `C1CN2CCN1CC2`, the call in assay [1], in assay [2], in assay [4], in assay [5], in assay [6] and in assay [7] was inactive. Moreover, the compound was classed as inactive in assay [8] and in [9]. In addition, the AC50 in assay [3] is 50.5 µM (active).
Regarding `[Cl][Sn]([c]1ccccc1)([c]1ccccc1)[c]1ccccc1`, the compound was called inactive in assay [1], in assay [2], in assay [7] and in assay [9]. Further, the AC50 in [3] is 0.252 µM (active); in assay [4], 1.62 µM (active); in assay [5] it was 0.243 µM (active); in assay [6] it was 0.23 µM (active); in assay [8], 0.248 µM (active); in [10] it was 11.7 nM (active).
With `CNC(=O)O/N=C/C(C)(C)S(C)(=O)=O`, the call in assay [1], in assay [2], in assay [3], in [4], in assay [5] and in assay [6] was inactive. The result in [7], in [8] and in assay [9] was inactive.
Regarding `c1ccc2c(c1)Oc1ccccc1O2`, the result in assay [1], in assay [2], in assay [3], in assay [4], in assay [5] and in [6] was inactive. In addition, the result in assay [7] and in [8] was inactive. Also, the concentration at half-maximal activity (AC50) in assay [9] is 75.9 µM (active).
On to `CCNc1nc(NCC)nc(SC)n1`, for which the compound was classed as inactive in [1], in assay [2], in [3], in [4], in [5] and in assay [6]. Also, the outcome in [7] and in assay [8] was inactive. Also, in assay [9], the AC50 was 27.9 µM (active).
On to `O=C(O)C1(c2ccc3c(c2)OC[C@H](Cc2ccc(-c4ccccc4)cc2)[C@H]3O)CCCC1`, for which the call in assay [1], in [2], in [3], in assay [4], in assay [5] and in assay [7] was inactive. In addition, the outcome in [8], in assay [9] and in assay [10] was inactive. Further, the AC50 in [6] was 2.85 µM (active).
Consider `CC(O)(CS(=O)(=O)c1ccc(F)cc1)C(=O)Nc1ccc(C#N)c(C(F)(F)F)c1` (stereo unspecified), for which the compound was called inactive in [1], in [2], in assay [3], in [4], in assay [5] and in assay [7]. Moreover, the compound was classed as inactive in [8] and in [10]. Further, the values for the AC50 in [6] and in assay [9] were 72.3 µM (active) and 3.99 µM (active), respectively.
Regarding `CCN(CCO)CCO`, the result in [1], in assay [2], in [3], in assay [4], in assay [5] and in assay [6] was inactive. Moreover, the result in assay [7], in [8] and in assay [10] was inactive. The AC50 in [9] is 27.2 µM (active).
For `CC(c1ccc(O)cc1)c1ccc(O)cc1`, the call in assay [1], in assay [2], in assay [3], in [4], in [7] and in assay [8] was inactive. For the same compound, the figures for the AC50 in assay [5], in assay [6] and in assay [9] were 168 µM (active), 100 µM (active) and 27.6 µM (active), respectively.
With `CCC[CH2][Sn]([CH2]CCC)([CH2]CCC)[CH2]CCC`, the result in assay [1], in assay [2], in assay [3], in assay [4] and in assay [6] was inactive. Moreover, the half-maximal activity concentration (AC50) is 17.1 µM (active) in [5]; 2.9 µM (active) in assay [7]; 11.1 µM (active) in [8]; 18.3 µM (active) in assay [9]; 2200 nM (active) in assay [10].
In the case of `FC(F)OCC(F)(F)C(F)(F)F`, the compound was called inactive in assay [1], in [2], in assay [3], in assay [4], in assay [5] and in [6]. The outcome in assay [7], in [8], in [9] and in assay [10] was inactive.
As to `CC(C)(C)c1ccc(CCOc2ncnc3ccccc23)cc1`, the call in [1], in assay [2], in assay [3], in assay [4], in assay [5] and in [6] was inactive. Also, the outcome in assay [7] and in assay [8] was inactive.
As to `N#Cc1ccccc1N`, the result in assay [1], in assay [2], in assay [3], in assay [4], in [5] and in assay [6] was inactive. The result in [7], in assay [8] and in assay [10] was inactive. Further, the AC50 in assay [9] was 39.4 µM (active).
